NALP1 inh = blocks the NALP1 inflammasome reconstituted in yeast | inhibition, % at 10 µM | S. cerevisiae NALP1/ASC/caspase-1 growth, X-gal OD620, 72 h | AID 2071 | 0.61% of 280,000 active; in the data active = inhibition mostly above about 24%, no sharp cut-off; inactive = mostly below about 32%
PolyA inh = inhibitors of polyadenylation in S. cerevisiae | S. cerevisiae SKY197-pL101 polyadenylation reporter, beta-gal luminescence; efflux-impaired pdr1/pdr3 knockout yeast; score 100 = 6 SD above DMSO | activity score, % at 12 µM | 0.02% of 300,000 active | AID 1875;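 active = lowest replicate activity score at least 50, where 100 means six control SD above control mean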;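 also: yeast exposed to compound for 9 h at 30 °C; higher score means more reporter readthrough which indicates perturbed polyadenylation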
Efflux pump inh = blocks antifungal efflux pumps in multiplex yeast assay; 0.44% of 330,000 active; inhibition, % at 10 µM; AID 485275; S. cerevisiae Candida pump triplex, Nile Red efflux;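 active = plate passing quality check with inhibition over a set limit, or well fluorescence over plate mean plus 4 SD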;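 also: Nile Red retained in pooled yeast measured as flow cytometry median fluorescence; higher means more Nile Red kept so more efflux inhibition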
GASC-1 inh = inhibitors of human GASC-1 (JMJD2C) demethylase; Q9H3R0; GST-JMJD2C(1-420) H3K9me3 demethylation, DELFIA europium; inhibition, % at 2.35 µM; 0.069% of 330,000 active;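 active = more than half of a compound's replicate wells show inhibition beyond 50%, single wells judged on their own value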;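 also: signal counts dimethyl H3K9 product captured on neutravidin plate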
NALP3 yeast inh = inhibitors of NALP3 inflammasome in yeast; inhibition, % at 10 µM; Yeast reconstituted NLRP3/ASC/caspase-1, beta-gal luminescence, 24 h; 0.39% of 330,000 active;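 active = inhibition of 50% or more; inactive = inhibition below 50%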
HDAC3 inh = human HDAC3 inhibition. O15379. inhibition, % at 8.3 µM. 0.15% of 320,000 active. AID 2718. recombinant HDAC3, fluorogenic peptide/trypsin coupled, fluorescence; in the data active = inhibition above about 26%, passing the limit was not always enough
Target sequence (O15379 whole entry, looked up): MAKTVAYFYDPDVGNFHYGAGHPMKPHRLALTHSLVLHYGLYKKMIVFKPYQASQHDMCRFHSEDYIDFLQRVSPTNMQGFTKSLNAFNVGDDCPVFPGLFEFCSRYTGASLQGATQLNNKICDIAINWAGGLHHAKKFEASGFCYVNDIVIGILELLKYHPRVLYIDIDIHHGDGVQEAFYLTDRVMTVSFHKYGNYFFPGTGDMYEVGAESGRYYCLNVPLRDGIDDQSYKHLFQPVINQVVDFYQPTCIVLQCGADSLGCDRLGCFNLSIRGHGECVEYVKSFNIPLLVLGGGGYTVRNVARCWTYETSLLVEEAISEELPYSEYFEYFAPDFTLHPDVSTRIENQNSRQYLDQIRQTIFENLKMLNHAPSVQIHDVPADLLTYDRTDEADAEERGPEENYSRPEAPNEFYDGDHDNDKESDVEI
NALP3 yeast conf = confirmation of NALP3 inhibitors in yeast. AID 435006. yeast expressing human NALP3, luminescence. 81% of 1,300 active. inhibition, % at 10 µM. shares compounds with NALP3 yeast inh; in the data active = inhibition above about 48%
Casp1 ASC ctr = counter-screen for NALP3 inhibitors: yeast caspase-1-ASC. shares compounds with NALP3 yeast inh. yeast expressing Caspase-1-ASC, luminescence counter screen. inhibition, % at 10 µM. 66% of 1,000 active. AID 488784
NALP3 retest = retest-confirmed inhibitor of NALP3 in yeast. AID 488794. 53% of 1,000 active. inhibition, % at 10 µM. shares compounds with NALP3 yeast inh. yeast expressing human NALP3, luminescence read-out
Numbers stand for hits; n = inactive; x = no result shown. An excerpt weighted towards active compounds, which were near 1.5% of everything screened. Rule as the data show it, unless noted: active = inhibition above about 50%; inactive = the rest.

SMILES | NALP1 inh | PolyA inh | Efflux pump inh | GASC-1 inh | NALP3 yeast inh | HDAC3 inh | NALP3 yeast conf | others
Cn1c(O)c(Cc2cccc(Cl)c2Cl)c(=O)n(C)c1=O | n | n | n | n | n | n | x
COc1ccc(Cc2c(O)[nH]c(=S)[nH]c2=O)cc1 | n | n | n | n | n | n | x
C[C@]1(O)CCC2C3CC[C@H]4C[C@@H](OC(=O)CNC(=O)CN)CC[C@]4(C)C3CC[C@@]21C (some centres not stated) | x | x | n | n | 56 | n | 71
CC1(C)C[C@H]2C=C(C=O)[C@]3(C=O)C[C@]3(C)[C@H]2C1 | 108 | n | n | n | 84 | n | 63
C[C@]12CCC(=O)C[C@H]1CC[C@@H]1[C@@H]2CC[C@]2(C)[C@@H](O)CC[C@@H]12 | x | x | n | n | 59 | n | 73
Oc1c(Br)c(Br)c(Br)c(Br)c1Br | x | x | n | n | 66 | n | 71 | Casp1 ASC ctr=74;NALP3 retest=91
C[C@]12CCC3C(CC[C@H]4C[C@@H](O)CC[C@]34C)C1C[C@@H](Br)[C@H]2O (some centres not stated) | x | x | n | n | 58 | n | 50
O=[N+]([O-])c1ccc(N2CCCC2)c2ncccc12 | n | n | n | n | n | n | x
CC(=O)[C@H]1CC[C@H]2[C@@H]3CC[C@H]4C[C@H](O)CC[C@]4(C)[C@H]3C(=O)C[C@]12C | n | n | n | n | n | n | x
COC(=O)CCCC(NC(=S)N1CC2C[C@@H](C1)Cn1c2cccc1=O)C(=O)OC (some centres not stated) | n | n | n | n | n | n | x
C[C@]12CCC3C(CC[C@H]4C[C@@H](O)CC[C@]34C)C1[C@H]1CN=N[C@H]1[C@@H]2O (some centres not stated) | x | x | n | n | n | n | x
CC1(C)COC(Nc2ccc(Cl)cc2)=N1 | 41 | n | n | n | n | n | x
c1ccc2sc(NC3=NCCN3)nc2c1 | 104 | n | n | n | 97 | n | 95 | Casp1 ASC ctr=99;NALP3 retest=98
Cc1ccc(N2C(=O)NC(=O)/C(=C/c3ccc(OC(=O)c4cccs4)cc3)C2=O)cc1 | n | n | n | n | n | 56 | x
O=C(O)C1Cc2ccccc2N2CCCC12 (configuration not stated) | n | n | n | n | n | n | x
CC12CCC3C(CC=C4CC5(CCC43C)OCCO5)C1CCC2=O (configuration not stated) | n | n | n | n | 62 | n | 75
Cc1cccc(OP(=O)(NCc2ccccc2)Oc2cccc(C)c2)c1 | n | n | n | n | n | n | x
C=C[C@@]12CN(C)[C@H]3[C@H]1[C@@]1(C(=O)Nc4ccccc41)C1CC2[C@@H]3CO1 | x | x | n | x | n | n | x
C[C@]12CC[C@H](O)C[C@H]1CC[C@@H]1[C@@H]2CC[C@]2(C)[C@@H](C3=CC(=O)OC3)CC[C@]12O | x | x | n | x | n | n | x
Cc1ccc(-c2cc(-c3ccc(C)cc3)[n+](-c3ccc(C(=O)O)cc3)c(-c3ccc(C)cc3)c2)cc1 | x | n | n | n | n | n | x
CC(=O)c1cc(C#N)c(N2CCN(C)CC2)nc1C | n | n | n | n | n | n | x
C[C@]12CCC3[C@@H](CC[C@@H]4C[C@H](O)CC[C@]34C)[C@@H]1CCC2=O (some centres not stated) | x | x | n | x | 67 | n | 61 | Casp1 ASC ctr=71;NALP3 retest=61
Cc1cc(OCC(=O)N2CCC(C(=O)O)(c3ccccc3)CC2)c2c(C)c(C)c(=O)oc2c1 | n | n | n | n | n | n | x
CCOc1cc2c(cc1OCC)-n1cccc1C(c1ccc(C(C)C)cc1)NC2 (configuration not stated) | n | n | n | n | n | n | x
Cc1cccc(N2C(=O)NC(=O)/C(=C\C=C\c3ccco3)C2=O)c1 | n | n | n | n | n | n | x
SMILES | NALP1 inh | PolyA inh | Efflux pump inh | GASC-1 inh | NALP3 yeast inh | HDAC3 inh | NALP3 yeast conf | others
COc1ccccc1-n1c(-c2cccs2)nc2ccccc2c1=O | n | n | n | n | n | n | x
CN[C@@H](C)[C@@H](O)c1ccccc1 | n | n | n | x | n | n | x
Cc1ccc(OCC(=O)N2CCN(C3CCC(c4ccccc4)CC3)CC2)cc1 (configuration not stated) | n | n | n | n | n | n | x
CC12CCC3C(CC=C4CC(O)CCC43C)C1C/C(=C\N1CCCC1)C2=O (configuration not stated) | n | n | x | n | 59 | x | n
C[C@H]1CC2C3CC=C4C[C@@H](O)CC[C@]4(C)C3CC[C@]2(C)[C@H]1O (some centres not stated) | x | x | n | n | 54 | n | n
CSCCC(NC(=O)CCC(=O)OC1CC[C@H]2[C@@H]3CC[C@H]4CC(=O)CC[C@]4(C)[C@H]3CC[C@]12C)C(=O)O (some centres not stated) | n | n | n | n | n | n | x
COc1cccc(C2CC3C(=O)C=CC2N3Cc2ccccc2)c1 (configuration not stated) | 69 | n | n | n | n | n | x
Cc1ccc2nc3c(cc2c1)CC1(C(=O)N(C)C(=O)N(C)C1=O)C1CCCCN31 (configuration not stated) | n | n | n | 56 | n | n | x
COc1ccc2nc(NC3=NCCN3)sc2c1 | 93 | n | n | n | 95 | n | n
Cc1ccc(C[n+]2c(-c3ccc(C)cc3)cc(-c3ccc(C)cc3)cc2-c2ccc(C)cc2)cc1 | x | n | n | n | 78 | n | 76 | Casp1 ASC ctr=72;NALP3 retest=75
O=[N+]([O-])c1ccc(N2CCCC2)c(F)c1Br | n | n | n | n | 52 | n | 60 | Casp1 ASC ctr=72;NALP3 retest=62
C[C@]12CCC(OC(=O)CCC(=O)O)CC1=CCC1C2CC[C@]2(C)C(=O)CCC12 (some centres not stated) | n | n | n | n | 59 | n | 66 | Casp1 ASC ctr=57;NALP3 retest=n
Cc1ccc(Cl)cc1N1CCN(CCN)CC1 | n | n | n | n | 59 | n | 57 | Casp1 ASC ctr=58;NALP3 retest=67
C[C@]12CCC3C(CC[C@H]4C[C@@H](O)CC[C@]34C)[C@H]1C=CC2=O (some centres not stated) | x | x | n | n | 55 | n | 60
CC(=O)C1CCC2C3CCC4CC(O)CCC4(C)C3CCC12C (configuration not stated) | x | n | n | n | 59 | n | 69 | Casp1 ASC ctr=60;NALP3 retest=58
CC(=O)N(C1=NCCCS1)c1ccccc1Cl | n | n | n | n | n | n | x
CCN1CCN(Cc2cc(Br)ccc2O)CC1 | 43 | n | n | n | n | n | x
COc1ccc(NC(=O)c2cn(CCC#N)nc2-c2ccc(OC)c(OC)c2)cc1 | n | n | n | n | n | n | x
Cc1cccc(N2C(=O)NC(=O)/C(=C/c3ccc([N+](=O)[O-])o3)C2=O)c1 | 48 | x | n | 55 | x | n | x

Screens deposited in PubChem by several laboratories.
